Data published in PubChem BioAssay (NCI).
About 83,000 compounds went through this panel and 20% of them were active in at least one assay; those are over-represented in the sample as a whole.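 Single-dose data. Exposure time 48 hours. Values below 10 considered active.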 Values without a mark were called inactive.

System: PC-3 prostate
Assay: NCI-60 one-dose screen, 48 h (100 = growth as untreated, 0 = no growth, -100 = all killed)
Conditions: 10 µM unless noted

Structure (SMILES)	growth
S=c1nc(-c2ccccn2)c(-c2ccccn2)n[nH]1	97.7%
O=C(O)c1ccc(OCc2ccccc2)cc1	90.4%
CCC(=O)Oc1c(C)cc(O)c2ccccc12	59%
Cc1nc(O)cc(=O)[nH]1	97%
CC(=O)NNC(=S)/N=C\C(C(=O)c1ccccc1)=C(/O)c1ccccc1	93%
OCC(O)COc1ccc(Cl)cc1Cl (configuration not stated)	97.3%
ClCc1cccc2c(CCl)cccc12	65.9%
COc1c(CNC(=O)CCl)cc2[nH]c(C)cc2c1CNC(=O)CCl	67.9%
CC(=O)Nc1ccc(/C=C2\SC(=S)N(/C=C(\C(C)=O)C(N)=O)C2=O)cc1	78.5%
CC(CO)(CO)C(=O)O	94.9%
COC(=O)c1ccc([N+](=O)[O-])c(C)c1	93.4%
CC(C)c1ncc([N+](=O)[O-])n1C	102%
CC(=O)c1cccc(NS(=O)(=O)c2ccc(C)cc2)c1	78.9%
Clc1ccc(-c2noc(/C=C\c3ccccc3)n2)cc1	102%
OC1Cc2ccccc2C1	95.4%
CC(=O)Nc1ccc(O)c(C)c1	87%
Oc1ccc(N=Cc2ccc(OCc3ccccc3)cc2)cc1	92.5%
CCCCNC(=O)c1ccc(OCC)cc1	90.9%
CSc1nc2[nH]ncc2c(=O)[nH]1	107%

Structure (SMILES)	growth
Cc1ccc2nc(-c3ccc(N=Cc4ccccc4O)cc3)sc2c1	85.4%
O=C(CCCl)OCCOc1ccccc1	95.9%
CCC1CCC(C)NC1 (configuration not stated)	94.2%
COc1cc(C(=O)N2CCN(c3ccccc3)CC2)c2ccccc2n1	35.5%
NNc1ncnc2nc[nH]c12	63%
FC(F)(F)c1cc(NC2=NCCN=C(Nc3cc(C(F)(F)F)cc(C(F)(F)F)c3)SS2)cc(C(F)(F)F)c1	17.1%
Nc1ncnc(Nc2ccccc2)n1	101%
c1ccc2[nH]c(Cc3nc4ccccc4[nH]3)nc2c1	93.7%
CC(C)(N)CO[C@H]1C[C@H]2CC[C@@]1(C)C2(C)C	88.8%
Nc1ncc([N+](=O)[O-])cn1	88.7%
Cc1cc(CC(=O)NCCO)n(CCO)c(=O)c1	104%
NNC(=O)N/N=C1\C(=O)N(c2nccs2)C(=O)C(=O)C1c1nc2ccccc2s1 (configuration not stated)	82.6%
Nc1nc(Cl)cc(Cl)n1	98.5%
CC(=O)c1cccc(O)c1	106%
O=c1n(CC2CO2)c(=O)n(CC2CO2)n1CC1CO1 (configuration not stated)	70%
O=C(O)c1c[nH]c2ccccc2c1=O	97.6%
CC1(C)CCC(C)(C)NC(=S)N1	100%
NC(=O)OCCO	98.5%
